From PubChem BioAssay
Hits are enriched below; roughly 20% of the tested compounds scored in any of these assays.
Cycloheximide cs: affects cycloheximide protein synthesis inhibition readout, counter-screen; 300,000 compounds, 12% hits; AID 2314; max response, %; cell reporter, cycloheximide protein synthesis inhibition counterscreen; in the data active means max response mostly above about 13%, no sharp cut-off; inactive means mostly below about 14%; further: read at 38.3 µM for the half of the compounds with a filed dose
Pf growth 48h: inhibits P. falciparum growth in the first generation, 48 h; P. falciparum luciferase growth in erythrocytes, 48 h; Potency, µM (top dose mostly 28.7 µM), usual class: inhibitors; 310,000 compounds, 5.9% hits
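Here the parasites carry a stable luciferase gene and grow inside erythrocytes in Albumax-based RPMI medium with compound for one erythrocytic cycle. Activity is scored as loss of luminescent signal.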
HCMV antiviral: human cytomegalovirus inhibition. 410,000 compounds, 4.5% hits. AID 1259415. HFF cells, HCMV-luciferase reporter, 72 h; hits give low values. activity change, negative = inhibition, % at 57.5 µM; in the data active means activity change below about -60%; inconclusive means no clear call, values can overlap the other calls; inactive means above about -39%
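Luciferase read-out from HCMV-luciferase-infected HFFs (MOI 1 PFU/cell) 72 h post infection at 37C; compounds added after 16 h cell attachment; activity normalized between buffer-only basal and Salinomycin (10uM) inhibitor controls.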
Pf growth 96h: P. falciparum growth inhibition at 96 hour, primary screen for plastid delayed-death inhibitors. P. falciparum luciferase reporter growth, 96 h. Potency, µM (titrated, usually from 28.7 µM), most hits filed as inhibitors. 320,000 compounds, 6.9% hits
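Cell-based qHTS: luciferase-tagged P. falciparum in erythrocytes (2% hematocrit, 0.05% parasitemia final) incubated with compounds for 96 hours, 37 C, 5% CO2; luciferase detection reagent then added and luminescence measured.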
Shiga toxin inh: Shiga toxin inhibition | 290,000 compounds, 9.2% hits | Vero cells, Shiga toxin protein synthesis inhibition reporter | AID 2315 | inhibition, % at 38.7 µM; in the data active means inhibition mostly above about 28%, no sharp cut-off; inactive means mostly below about 43%
Each line names hits and unclear results; the compound was inactive in the other large screens. Unless noted, the call rests on the fitted dose curve; in most records, active means well fitted inhibition curve with a large enough effect; inconclusive means small, poorly fitted or top-dose-only effect, or another doubt; inactive means no such curve, though single readings can be large or run the other way.

COc1cc2c(cc1OC)CN(Cc1ccccc1)CC2	Pf growth 96h inconclusive
COc1ccc(C)cc1S(=O)(=O)N(CC(=O)Nc1ccc2c(c1)OCCO2)Cc1ccccc1	Cycloheximide cs 9.8, Pf growth 96h inconclusive (no result: Pf growth 48h)
COc1cc(/C=N/NC(=O)c2ccc(-c3ccccc3)cc2)cc(OC)c1OC	Pf growth 48h inconclusive, HCMV antiviral inconclusive, Pf growth 96h 17µM
CN(C)C1CCc2[nH]c3ccc(NC(=O)c4ccc(F)cc4)cc3c2C1 (stereo not given)	none (no result: Pf growth 48h, HCMV antiviral, Pf growth 96h)
Cc1cc(=O)oc2c(C)c(OCC(=O)N3CCN(C(=O)C4COc5ccccc5O4)CC3)ccc12 (stereo not given)	Pf growth 48h 10.4µM, Pf growth 96h 9.28µM
O=C(CNC(=O)c1ccccc1)OCc1cc(=O)n2ccsc2n1	none (no result: Cycloheximide cs, Pf growth 48h, Pf growth 96h, Shiga toxin inh)
COc1ccc(-n2c(SCC(=O)Nc3ccccc3)nc(O)cc2=O)cc1	HCMV antiviral inconclusive
COc1ccc(S(=O)(=O)Nc2cccc(-c3ccc(N4CCCCCC4)nn3)c2)cc1OC	Cycloheximide cs 35, Pf growth 48h inconclusive, Shiga toxin inh 40
CC(C)(C)OC(=O)CN1C(=O)C(Sc2n[nH]c(-c3ccccc3)n2)CCc2ccccc21 (stereo not given)	Pf growth 48h inconclusive, HCMV antiviral inconclusive, Pf growth 96h 1.5µM
CCCCCCCCN1C(=O)[C@H](CC(=O)NCc2cccc(C(F)(F)F)c2)C[C@@]2(C(=O)OCC)CCC=C12	none (no result: Cycloheximide cs, Pf growth 48h, Pf growth 96h, Shiga toxin inh)
O=C(Nc1nc2ccccc2n1Cc1ccccc1)c1ccc(COc2ccccc2[N+](=O)[O-])o1	Pf growth 48h 1.9µM, Pf growth 96h inconclusive
COc1cc2c(cc1OC)C(=O)C(CC1CCN(Cc3ccccc3)CC1)C2 (stereo not given)	Pf growth 48h inconclusive, Pf growth 96h 9.5µM
CCCCNc1nnc(SCC(=O)c2c(N)n(CCC)c(=O)[nH]c2=O)s1	Pf growth 48h 12µM, HCMV antiviral inconclusive, Pf growth 96h 9.3µM (no result: Cycloheximide cs, Shiga toxin inh)
O=C(C(=O)N1CCC(Cc2ccccc2)CC1)c1ccccc1Br	HCMV antiviral -63.4 (no result: Cycloheximide cs, Pf growth 48h, Pf growth 96h, Shiga toxin inh)
Cc1cccn2c(=O)c(/C=C(\C#N)c3nc4ccccc4n3C)c(Oc3ccc(Br)cc3)nc12	none (no result: Cycloheximide cs, Pf growth 48h, Pf growth 96h, Shiga toxin inh)
COc1ccc(CN2CCNC(=O)C2CC(=O)N(C)Cc2nccn2C)cc1OC (stereo not given)	none
CCOc1ccc(S(=O)(=O)N(CC)CC)cc1N	HCMV antiviral -81.3, Pf growth 96h inconclusive
COc1ccccc1/C=N/NC(=O)CNC(=O)c1ccccc1	HCMV antiviral inconclusive
CCOC(=O)c1c[nH]c2nc(C)ccc2c1=O	none
CC12CCC(=O)N1C(C(=O)OCC(=O)Nc1ccc(Cl)c(Cl)c1)CS2 (stereo not given)	none
CC(c1ccccc1)N1C(=O)c2ccc(C(=O)Nc3ccccc3C(=O)O)cc2C1=O (stereo not given)	HCMV antiviral -80.2, Pf growth 96h inconclusive
COc1ccc(S(=O)(=O)N(C)CC(=O)NCc2ccccc2)cc1OC	none
COc1ccc2c(c1)-c1nc(/N=C/c3ccc(O)cc3)sc1CC2	HCMV antiviral inconclusive, Pf growth 96h 4.15µM
COc1cc2c(cc1OC)CN(CC(=O)Nc1ccc(C)c(S(=O)(=O)N3CCOCC3)c1)CC2	Pf growth 48h inconclusive, Pf growth 96h 12µM
COc1ccccc1N1CCN(C(c2ccccc2)c2nnnn2CCc2ccccc2)CC1 (stereo not given)	Pf growth 48h 10.4µM, HCMV antiviral inconclusive
N#C/C(=C\c1ccc(N2CCCCC2)c([N+](=O)[O-])c1)c1nn(-c2ccccc2)c(N)c1C#N	none
CCCCCN1C2=NCCN2c2ccccc21	Pf growth 48h inconclusive, Pf growth 96h 8.3µM
Cc1ccc(Nc2nc(CSc3nnnn3C)cs2)cc1	Cycloheximide cs 39.3, Shiga toxin inh 42.3
CN(Cc1cn[nH]c1-c1ccc(-c2ccccc2)cc1)CC1CCOCC1	Cycloheximide cs 17
N#Cc1c(Nc2ccccc2)c(/C=N/N=C/c2ccccc2)c[nH]c1=O	Pf growth 96h inconclusive
CC(C)(C)NC(=O)NC(=O)COC(=O)C1CCN(S(=O)(=O)c2cccs2)CC1	Pf growth 96h inconclusive (no result: Cycloheximide cs, Shiga toxin inh)
COc1ccccc1NC(=O)/C=C/c1ccc(OC)c(S(=O)(=O)N2CCOCC2)c1	Pf growth 48h 13µM
C/C(=N\OCC(=O)OCC(=O)NCc1ccccc1)c1ccc2c(c1)OCO2	none (no result: Cycloheximide cs, Shiga toxin inh)
COc1ccc(S(=O)(=O)N2CCN(c3nc4ccccc4nc3-n3nc(C)cc3C)CC2)cc1	Pf growth 48h inconclusive, Pf growth 96h 9.3µM (no result: HCMV antiviral)
O=C1N=c2ccccc2=C1c1sc(=S)n(CC2CCCO2)c1O (stereo not given)	none (no result: Pf growth 48h)
CC1Cc2ccccc2N1c1ncnc(N)c1[N+](=O)[O-] (stereo not given)	HCMV antiviral -101
COc1ccccc1NC(=O)C1=C(C)Nc2nc(SCc3ccccc3F)nn2C1c1cccs1 (stereo not given)	none (no result: Cycloheximide cs, Pf growth 48h, Pf growth 96h, Shiga toxin inh)
Cc1cccc(Nc2nc(N)c([N+](=O)[O-])c(N3CCOCC3)n2)c1	Pf growth 48h inconclusive, Pf growth 96h inconclusive
Cc1c(C(=O)N2CCc3ccccc3C2)oc2ccc(Br)cc12	Pf growth 48h inconclusive (no result: Cycloheximide cs, Shiga toxin inh)
CCC(=O)NCCCCCCNC(=O)CC	none (no result: Pf growth 48h)
CCCCn1c(SCc2ccccc2C)nc2ccsc2c1=O	none (no result: Cycloheximide cs, Pf growth 48h, Pf growth 96h, Shiga toxin inh)
Clc1ncnc2scc(-c3ccc(Br)cc3)c12	Pf growth 48h 0.828µM, HCMV antiviral inconclusive, Pf growth 96h 0.329µM
O=C(NC(=S)Nc1ccccc1O)c1ccc(Cl)cc1Cl	Cycloheximide cs 30, Shiga toxin inh 94
COc1ccc(-c2cc(C(=O)NCc3ccco3)c3ccccc3n2)cc1	Cycloheximide cs 14, Pf growth 48h inconclusive, Pf growth 96h 3.3µM
Cc1ccc(C(=O)NCCC(=O)N2CCCC2)cc1	Cycloheximide cs 37, Shiga toxin inh 41
Cn1nnc2c(NCc3ccco3)nccc21	none
Cc1ccc(S(=O)(=O)c2nc(S(=O)(=O)c3ccccc3)sc2N2CCN(CCO)CC2)cc1	Pf growth 48h inconclusive, HCMV antiviral -97.9
c1ccc(COn2nnc3ccccc32)c(COn2nnc3ccccc32)c1	Pf growth 48h inconclusive (no result: Pf growth 96h)
CCC(CC)C(=O)Nc1ccc2nc(SCC(=O)N3CCCC3)sc2c1	none (no result: Cycloheximide cs, Pf growth 48h, Pf growth 96h, Shiga toxin inh)
CN1CCN(S(=O)(=O)c2ccc(C#N)cc2)C(c2ccccc2)C1 (stereo not given)	none (no result: Cycloheximide cs, Shiga toxin inh)
Cc1ccc(C(=O)OCC(=O)N2CCOCC2)cc1	Cycloheximide cs 27, Shiga toxin inh 50
Cc1cc(C)nc(N2CCC(C(=O)N3CCN(c4cc(Cl)ccc4C)CC3)CC2)n1	Pf growth 48h inconclusive (no result: Pf growth 96h)
